Avidin fluor: compound fluoresces at 488/530 nm on avidin beads; 220,000 compounds, 0.38% hits; fluorescence (KMESF) at 10 µM; compound fluorescence 488/530 nm, flow cytometry; hits give high values; in the data active = fluorescence above about 47
GSH bead fluor: compound fluoresces at 488/530 nm on GSH beads. AID 1776. fluorescence (KMESF) at 10 µM. 190,000 compounds, 0.25% hits. GSH beads flow cytometry, compound fluorescence 488/530 nm; hits give high values; in the data active = fluorescence above about 89;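 also: glutathione beads carrying GST-tagged Bcl family fusion proteins plus one bare bead set; values are compound well signal with DMSO vehicle wells as background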
RGS16-Gao: RGS16-Galphao interaction regulator (human) | O15492+P09471 | binding response (% of control), % at 10 µM | bead-based flow cytometry RGS16-Galphao binding, fluorescence; actives lie on both sides | 220,000 compounds, 0.38% hits;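 also: Galphao activated by GDP with aluminum fluoride before binding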
RGS7-Gao reg: regulators of human RGS7-Galphao interaction; 220,000 compounds, 0.35% hits; binding response (% of control), % at 10 µM; P09471; Multiplexed bead flow cytometry, RGS7-Galphao binding; actives lie on both sides; AID 1439; in the data active = binding response below about 49% or above about 150%; inconclusive = no clear call, values can overlap the other calls; inactive = in between;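 also: fluorescent Galphao held in activated GDP-AlF4 state binding bead-coupled RGS7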
Target sequence (P09471 whole entry, looked up): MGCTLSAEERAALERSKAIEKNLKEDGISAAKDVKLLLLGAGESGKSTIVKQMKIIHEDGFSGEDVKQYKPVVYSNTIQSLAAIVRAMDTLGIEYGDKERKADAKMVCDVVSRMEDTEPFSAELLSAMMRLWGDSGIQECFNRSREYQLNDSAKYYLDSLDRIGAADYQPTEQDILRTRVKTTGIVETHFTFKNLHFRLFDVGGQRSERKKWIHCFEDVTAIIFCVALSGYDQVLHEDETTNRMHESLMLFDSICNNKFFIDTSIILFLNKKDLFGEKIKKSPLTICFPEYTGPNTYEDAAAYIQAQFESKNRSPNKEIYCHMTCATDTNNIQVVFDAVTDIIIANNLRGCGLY
RGS4-Gao reg: modulates binding of RGS4 to human Galphao; binding response (% of control), % at 10 µM; 220,000 compounds, 0.33% hits; P09471; AID 1415; Multiplexed bead flow cytometry; actives lie on both sides; in the data active = binding response below about 49% or above about 150%; inactive = in between;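 also: fluorescent Galphao activated with aluminum fluoride binding bead-coupled RGS4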
RGS8-Gao: modulates binding of RGS8 to human Galphao; multiplexed bead flow cytometry; actives lie on both sides; 220,000 compounds, 0.34% hits; P09471; response (percent of control binding), % at 10 µM; in the data active = response below about 60% or above about 140%; inactive = in between;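 also: Galphao activated as the GDP aluminium fluoride complex binding bead-coupled RGS8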
RGS-Gao: modulates binding between human RGS4 and Galphao; shares compounds with RGS16-Gao; multiplexed bead flow cytometry, RGS–Galpha-o binding; RGS4–Galpha-o binding response, % at 10 µM; 1,600 compounds, 99% hits; AID 1504;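 also: fluorescently labeled Galpha-o bound to GDP with aluminium fluoride binding biotinylated RGS beads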
Avidin counter: biotin-avidin bead binding disruption counter-screen. inhibition, % at 10 µM. streptavidin beads, fluorescein-biotin binding, flow cytometry. AID 1783. 1,700 tested, under 10 active. shares compounds with RGS16-Gao;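 active = inhibition above 50%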;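 also: median green fluorescence of gated singlet beads compared with DMSO control wells; 0% = DMSO wells and 100% = complete loss of bead fluorescence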
RGS8-Gao single: RGS8-Galphao interaction regulation, single point confirmation; binding response (% of control), % at 10 µM; bead-based flow cytometry RGS8-Galphao binding, fluorescence; actives lie on both sides; AID 1836; shares compounds with RGS16-Gao; 1,700 compounds, 3% hits; in the data active = binding response below about 72% or above about 130%; inactive = in between;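 also: Galphao activated as GDP AlF4 complex before binding bead RGS8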
RGS7-Gao confirm: confirmation of regulators of human RGS7-Galphao interaction. shares compounds with RGS16-Gao. bead-based flow cytometry RGS7-Galphao binding; actives lie on both sides. response (percent of control binding), % at 10 µM. 1,700 compounds, 7.8% hits; in the data active = response below about 75% or above about 130%; inactive = in between;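 also: fluorescent Galphao activated with GDP and aluminum fluoride binding bead-coupled RGS7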
RGS16-Gao conf: confirmation of regulators of human RGS16-Galphao interaction | AID 1838 | shares compounds with RGS16-Gao | bead-based flow cytometry, RGS16-Galphao binding; actives lie on both sides | response (% of control binding), % at 10 µM | 1,700 compounds, 4% hits; in the data active = response below about 74% or above about 130%; inactive = in between;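 also: Galphao activated as the GDP aluminium fluoride complex binding bead-coupled RGS16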
RGS4-Gao confirm: confirmation of regulators of human RGS4-Galphao interaction. RGS4-Galphao binding, multiplexed bead flow cytometry; actives lie on both sides. 1,700 compounds, 4% hits. AID 1840. binding response (% of control), % at 10 µM. shares compounds with RGS16-Gao; in the data active = binding response below about 74% or above about 130%; inactive = in between
RGS19-Gao single: confirmation of regulators of human RGS19-Galphao interaction; shares compounds with RGS16-Gao; bead-based flow cytometry RGS19-Galphao binding; actives lie on both sides; response (percent of control binding), % at 10 µM; 1,700 compounds, 5% hits; in the data active = response below about 50% or above about 160%; inactive = in between;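 also: 100% = no compound control and 0% = blank background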
Target sequence (P09471 whole entry, looked up): as above
Target sequence (P49795 whole entry, looked up): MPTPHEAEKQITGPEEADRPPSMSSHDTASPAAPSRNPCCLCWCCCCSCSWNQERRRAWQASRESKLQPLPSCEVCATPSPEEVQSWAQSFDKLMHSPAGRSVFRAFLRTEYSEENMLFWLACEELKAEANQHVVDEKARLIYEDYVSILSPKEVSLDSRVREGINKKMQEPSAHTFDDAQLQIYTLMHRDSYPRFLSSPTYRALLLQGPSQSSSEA
* hit, by the source's call; [ ] = another dose, or the depositor's remark. A selection: hits, their analogues and other compounds. The true share with any hit is near 1.2%. Unless noted, no rule for the calls is given here.

What do the screens show for `CCCCN1C(=O)NC(NC(C)=O)(C(F)(F)F)C1=O` (stereo unspecified)?
Avidin fluor: 7; GSH bead fluor: 12; RGS16-Gao: 103; RGS7-Gao reg: 100; RGS4-Gao reg: 100; RGS8-Gao: 100

How did CC1(C)Cc2c(sc3c2c(=N)n(Cc2ccco2)c(=O)n3Cc2ccc(F)cc2)CO1 do in these assays?
Avidin fluor: 22; GSH bead fluor: 24; RGS16-Gao: 94; RGS7-Gao reg: 97; RGS4-Gao reg: 98; RGS8-Gao: 98

Results for Cc1sc2ncnc(Sc3nnc4sc5ccccc5n34)c2c1C ?
Avidin fluor: 16; GSH bead fluor: 8; RGS16-Gao: 292*[activator]; RGS7-Gao reg: 129; RGS4-Gao reg: 208*[activator]; RGS8-Gao: 111; Avidin counter: -1; RGS8-Gao single: 99; RGS7-Gao confirm: 98; RGS16-Gao conf: 104; RGS4-Gao confirm: 98; RGS19-Gao single: 92

Results for CC(C)c1nc(C(=O)N2CCCC(CCC(=O)N(C)CCc3ccccn3)C2)cs1 (stereo unspecified) ?
Avidin fluor: 10; GSH bead fluor: 14; RGS16-Gao: 95; RGS7-Gao reg: 100; RGS4-Gao reg: 98; RGS8-Gao: 101

How did COc1ccc(Nc2nnc(SC(C(=O)Nc3cc(C)ccc3C)c3ccccc3)s2)cc1 (stereo unspecified) do in these assays?
Avidin fluor: 12; GSH bead fluor: 16; RGS16-Gao: 102; RGS7-Gao reg: 104; RGS4-Gao reg: 101; RGS8-Gao: 104

How did CC1(C)CC(=O)C(Br)=C(O)C1 do in these assays?
Avidin fluor: 11; GSH bead fluor: 16; RGS16-Gao: 106; RGS7-Gao reg: inconclusive; RGS4-Gao reg: 105; RGS8-Gao: 100

How did CC(C)Cc1nnc(NC(=O)CSc2ccccn2)s1 do in these assays?
GSH bead fluor: 39; Avidin counter: 0; RGS8-Gao single: 102; RGS7-Gao confirm: 97; RGS16-Gao conf: 102; RGS4-Gao confirm: 99; RGS19-Gao single: 105

What do the screens show for `Cc1nnc(NC(=O)CSc2nnc(Cc3ccccc3)n2Cc2ccccc2)s1`?
GSH bead fluor: 41; RGS7-Gao reg: 98; RGS4-Gao reg: 107; RGS8-Gao: 109; Avidin counter: 1; RGS8-Gao single: 99; RGS7-Gao confirm: 45*; RGS16-Gao conf: 79; RGS4-Gao confirm: 59*; RGS19-Gao single: 46*

How did Cc1nccnc1Sc1ccccc1 do in these assays?
Avidin fluor: 6; RGS16-Gao: 100; RGS7-Gao reg: inconclusive; RGS4-Gao reg: 102; RGS8-Gao: 101

How did CCc1nccn1S(=O)(=O)c1cc(C)c(OC)cc1C do in these assays?
Avidin fluor: 5; GSH bead fluor: 17; RGS16-Gao: 113; RGS7-Gao reg: 103; RGS4-Gao reg: 102; RGS8-Gao: 106

How did CC(C)CC(NC(=O)C(NC(=O)C(Cc1ccc(OCc2ccccc2)cc1)NC(=O)OC(C)(C)C)C(C)C)C(N)=O (stereo unspecified) do in these assays?
Avidin fluor: 10; GSH bead fluor: 13; RGS16-Gao: 183*[activator]; RGS7-Gao reg: 108; RGS4-Gao reg: 104; RGS8-Gao: 116; RGS-Gao: 104*; Avidin counter: -1; RGS8-Gao single: 101; RGS7-Gao confirm: 93; RGS16-Gao conf: 100; RGS4-Gao confirm: 98; RGS19-Gao single: 95

Results for CC(C)CNC(=O)c1ccccc1SCC(=O)NC12CC3CC(CC(C3)C1)C2 ?
Avidin fluor: 2; GSH bead fluor: 15; RGS16-Gao: 23*; RGS7-Gao reg: 79; RGS4-Gao reg: 78; RGS8-Gao: 68; RGS-Gao: 78*; Avidin counter: 0; RGS8-Gao single: 98; RGS7-Gao confirm: 109; RGS16-Gao conf: 105; RGS4-Gao confirm: 104; RGS19-Gao single: 137

What do the screens show for `O=C(Cc1ccc(F)cc1)Nc1ccc(S(=O)(=O)N2CCCCC2)cc1`?
Avidin fluor: 10; GSH bead fluor: 27; RGS16-Gao: 107; RGS7-Gao reg: 96; RGS4-Gao reg: 98; RGS8-Gao: 101

Results for Cc1ccc(CN2CCN(C(=O)C3CCCO3)CC2)cc1 (stereo unspecified) ?
Avidin fluor: 6; GSH bead fluor: 50; RGS16-Gao: 108; RGS7-Gao reg: 101; RGS4-Gao reg: 100; RGS8-Gao: 101

Results for Cc1cc(C)c(C(=O)OCCNC(=O)c2cccnc2)cc1C ?
Avidin fluor: 215*; GSH bead fluor: 37; RGS16-Gao: 117; RGS7-Gao reg: 184*[activator]; RGS4-Gao reg: 122; RGS8-Gao: 97; RGS-Gao: 122*; Avidin counter: -1; RGS8-Gao single: 104; RGS7-Gao confirm: 102; RGS16-Gao conf: 101; RGS4-Gao confirm: 104; RGS19-Gao single: 97

Results for Cc1ccc(Cl)c(OC(=O)c2nn(C(C)C)c(=O)c3ccccc23)c1 ?
Avidin fluor: 12; GSH bead fluor: 14; RGS16-Gao: 248*[activator]; RGS7-Gao reg: 101; RGS4-Gao reg: 101; RGS8-Gao: 119; RGS-Gao: 101*; Avidin counter: 2; RGS8-Gao single: 103; RGS7-Gao confirm: 103; RGS16-Gao conf: 103; RGS4-Gao confirm: 105; RGS19-Gao single: 92

How did COC(=O)C(NC(=O)CNS(=O)(=O)c1ccc(Br)cc1)c1ccccc1 (stereo unspecified) do in these assays?
Avidin fluor: 8; GSH bead fluor: 70; RGS16-Gao: 96; RGS7-Gao reg: 101; RGS4-Gao reg: 103; RGS8-Gao: 100
